From PubChem
Hits are enriched below; roughly 3.7% of the tested compounds scored in any of these assays.
Bead autofluor: flagged as autofluorescent in microsphere protease counterscreen | compound autofluorescence counterscreen, microsphere flow cytometry; stronger effect = higher value | fluorescence intensity (concentration not given with the values) | 360,000 compounds, 3.1% hits; in the data active means fluorescence intensity above about 16000; inconclusive means no clear call, values can overlap the other calls
BoNT A protease: BoNT A light chain protease inhibition; multiplex microsphere protease substrate cleavage, flow cytometry; inhibition, % at 10 µM; 360,000 compounds, 0.17% hits; further: plate controls were buffer without enzyme for full effect and enzyme alone for no effect
BoNT-F LC inh: blocks Botulinum neurotoxin F light chain protease; Multiplex microsphere protease cleavage assay, flow cytometry; inhibition, % at 10 µM; 360,000 compounds, 0.22% hits; in the data active means inhibition above about 35%, passing the limit was not always enough; inconclusive means no clear call, values can overlap the other calls; further: plate controls were buffer without enzyme for full effect and enzyme alone for no effect
MazEF act: increases E. coli MazEF RNase cleavage of RNA; FAM/BHQ RNA-DNA oligo cleavage fluorescence, 5 h; activation, % at 20 µM; 350,000 compounds, 0.32% hits; in the data active means activation above about 50%
Anthrax LF prot: anthrax lethal factor protease inhibition | P15917 | multiplex microsphere protease cleavage assay, LF | inhibition, % at 10 µM | 360,000 compounds, 0.12% hits | AID 588501; further: plate controls were buffer without enzyme for full effect and enzyme alone for no effect
An asterisk follows results filed as active; ? = inconclusive; · = not tested or not shown; + = active, no number. Unless noted, no stated cut-off is given here; in the data, active means inhibition above about 30%; inconclusive means no clear call, values can overlap the other calls; inactive means below that.

SMILES	Bead autofluor	BoNT A protease	BoNT-F LC inh	MazEF act	Anthrax LF prot
CN(c1ccccc1C(=O)N1CCc2ccccc2C1)S(C)(=O)=O	22577*	-0.2	-0.4	10.6	-4.3
C/C(=N/NS(=O)(=O)c1ccccc1)c1c[nH]c2ccccc12	4092	1.8	-6.1	22.7	-0.7
COCCN(C(=O)COC(=O)c1nc(Cl)ccc1Cl)c1c(N)n(Cc2ccccc2)c(=O)[nH]c1=O	4829	3.3	45.6*	-12.4	-2.1
O=C(Nc1ccccc1N1CCOCC1)c1ccc(N2CCOCC2)c([N+](=O)[O-])c1	4372	0.9	8.0	8.6	-2.0
COC(=O)c1cc(OC)c(OC)cc1NC(=O)c1ccco1	3074	0.6	-1.6	4.9	-0.4
COc1ccc(Nc2oc(COc3ccc(Cl)cc3)nc2C#N)cc1	4659	-0.6	6.2	5.3	-7.7
Cc1ccccc1OCCCCCn1ccnc1	24874*	-1.9	-4.4	6.2	0.4
CCOC(=O)N1CCN(C(=O)c2cccn3c(=O)c4sccc4nc23)CC1	22718*	?	-2.6	5.8	-7.8
COCCn1c(SC(C)C(=O)NCC2CCCO2)nc2scc(-c3ccc(F)cc3)c2c1=O (stereo not given)	?	-3.2	?	6.7	-8.0
CC(C)OC(=O)CSc1nnc(-c2ccccn2)n1C	17273*	-1.3	-5.8	0.0	-4.3
Cc1[nH]n(C(N)=S)c(=O)c1N=Nc1ccc(S(=O)(=O)N2CCCCCC2)cc1	21910*	?	-11.9	-1.3	-3.0
CCCN1C(=O)CC(c2ccco2)Sc2ccccc21 (stereo not given)	9884	-0.8	2.4	-11.8	-2.3
COc1ccc(CC(=O)N/N=C/c2cccs2)cc1OC	3446	2.2	48.7*	-0.3	-9.5
Cc1nnc(NC(=O)Cc2ccc(OCc3c(C)noc3C)cc2)s1	17361*	-2.3	-5.4	-6.4	0.3
Cc1ccccc1C(=O)NNC(=O)Cc1ccccc1	7322	-0.8	6.2	-26.9	0.8
CCOC(=O)c1c(-c2cccs2)csc1NC(=O)CC(C)C	4044	0.5	-9.0	-2.0	-0.3
Cc1ccc(C(=O)Nc2cnc3ccccn3c2=O)cc1	24404*	-2.0	-5.5	3.2	-1.0
Cc1ccc2nc(-c3ccccc3)cc(C(=O)N3CCc4ccccc4C3)c2c1	23070*	?	4.8	-8.4	1.6
CCN1CCN(c2cc(C)c3cc(NC(=O)c4ccc(C)c(C)c4)ccc3n2)CC1	3831	-1.7	-11.5	58.8*	-11.8
Cc1ccc(OCCCn2ccnc2)c(Br)c1	2793	1.7	?	-1.0	-7.2
COc1cccc(NC(=O)CSc2nnc(NC(=O)c3ccco3)s2)c1	4447	0.6	-3.8	-1.1	5.8
O=C(NCc1cccc(F)c1)c1cccc2c1C(=O)c1ccc(N3CCCC3)cc1S2(=O)=O	4444	10.2	17.1	-482.6	11.5
CCOc1cc(/C=N/NC(=O)Cn2nc([N+](=O)[O-])cc2C)cc(Br)c1OCc1ccccc1C	16860*	-0.8	-1.9	7.3	-0.5
COc1ccc(O)c(CN2CCC(n3nccc3NC(=O)c3ccccc3Cl)CC2)c1	6355	-1.4	-12.9	-0.2	0.2
COc1ccc(Cc2nnc(SCC(=O)NC(C)c3ccccc3)o2)cc1 (stereo not given)	22651*	1.6	0.9	-1.2	0.7
SMILES	Bead autofluor	BoNT A protease	BoNT-F LC inh	MazEF act	Anthrax LF prot
COc1ccc(N(C)C(=O)Cc2c(C(=O)O)[nH]c3ccccc23)cc1	3516	-1.5	-1.4	9.3	7.5
O=C(CCCn1c(=S)[nH]c2ccc(Br)cc2c1=O)N1CCN(c2ccccn2)CC1	16819*	-2.2	-5.8	-11.3	-6.6
COc1ccc(N2C3=[N+](CCCC3)CC2(C)O)cc1 (stereo not given)	16662*	-2.7	-4.3	6.3	-4.2
COc1cc(OC)c(-c2nnc(-c3ccc(OC)c(OC)c3OC)o2)cc1OC	23443*	-1.2	-3.4	5.5	-4.2
O=C(CC(c1ccco1)S(=O)(=O)c1ccccc1)c1ccc(F)cc1 (stereo not given)	22035*	2.7	3.6	-11.2	-3.8
Cc1cc(C2C(C#N)=C(N)Oc3n[nH]c(C)c32)c(C)s1 (stereo not given)	2163	0.1	8.6	2.2	3.2
COc1ccc(C(=O)NCc2ccccc2OC)cc1	21799*	5.8	2.5	2.1	-4.3
O=C(Nc1ccc(S(=O)(=O)N2CCCc3ccccc32)cc1)C1CCCO1 (stereo not given)	17480*	-5.6	-3.2	-0.1	-3.0
Cn1cc(C=C2C(=O)NC(=O)NC2=O)c2ccccc21	3286	-2.4	9.9	+	-7.6
CCn1ncc(CN2CCC(Oc3cc(C(=O)NC4CC4)ccc3OC)CC2)c1C	6019	0.5	3.8	-1.7	-0.9
CC(C)(C)NC(=S)NCc1cccnc1	23776*	-1.6	-2.3	-4.7	-1.9
O=C(NCC1CCCO1)/C(=C\c1cccc([N+](=O)[O-])c1)NC(=O)c1ccccc1 (stereo not given)	4379	-0.9	-0.2	2.2	0.1
O=C(C1CCC(Cn2c(=S)[nH]c3ccccc3c2=O)CC1)N1CCN(c2ccccn2)CC1 (stereo not given)	4929	-0.9	-0.3	-2.4	-6.2
CCOc1ccc(Oc2ccc(NC(=O)[C@@H](NC(N)=O)[C@@H](C)CC)cc2)cc1	3757	0.1	-2.6	-26.4	-5.5
CC(=NCCN1CCOCC1)c1c(O)n(C2CCCCC2)c(=O)[nH]c1=O	24874*	-3.6	-5.5	2.2	-3.0
CC(C)Oc1ccc(C(CC(=O)NCc2ccco2)c2ccccc2)cc1 (stereo not given)	16645*	-1.4	-3.0	-3.8	-0.7
Cc1c(C(=O)N2CCOCC2)sc(NC(=O)c2ccccc2F)c1C#N	3270	-1.8	-10.4	17.2	4.8
COc1ccc(CCN(C)C(=O)C2CCCN(C3CCN(Cc4ccccc4)CC3)C2)cc1OC (stereo not given)	5483	-5.7	-5.9	9.8	-2.9
CCOC(=O)C1CCCN(C(=O)N2CCOCC2)C1 (stereo not given)	19919*	?	-0.7	-0.8	-2.0
CCOc1ccc(C(=S)N2CCCC2)cc1OC	1970	-0.3	-0.1	8.3	-0.4
O=[N+]([O-])c1cccnc1N1CCOCC1	19529*	?	8.5	-3.8	4.7
Cc1ccc(-c2nnc(SCC(=O)NC3CCCC3)n2N)cc1	3598	0.3	0.0	-0.6	-6.9
CCN1CCN(CCCNC(=O)C2c3ccccc3C(=O)N(c3ccc(OC)cc3)C2c2ccc(OC)cc2)CC1 (stereo not given)	3011	0.5	-3.1	8.2	9.2
O=[N+]([O-])c1cc(F)c(N2CCOCC2)cc1N1CCCCC1	24982*	-4.6	-7.6	-0.1	-1.8
CCc1cc(C(=O)NNC(=S)NC(C)c2ccccc2)cs1 (stereo not given)	16961*	-2.5	-4.1	-7.7	-5.2
SMILES	Bead autofluor	BoNT A protease	BoNT-F LC inh	MazEF act	Anthrax LF prot
O=C(Nc1cc(C(F)(F)F)ccc1N1CCOCC1)c1ccc2ccccc2n1	19909*	0.5	-1.6	7.7	-5.4
Cc1cc(NC(=O)COC(=O)C(C)Oc2ccc(Cl)cc2Cl)no1 (stereo not given)	3030	-0.8	4.0	-4.1	0.6
CN(C)c1ccc(C(=O)c2ccccc2)cc1	17206*	-1.6	-3.3	2.1	-2.2
Cn1c(SCc2ccc(Br)cc2)nnc1-c1cccs1	16457*	0.6	3.3	1.7	-4.5
O=C(c1ccc(Cl)cc1)N(Cc1ccc(Br)cc1)N1C(=O)CCC1=O	4462	0.1	-6.4	11.3	-3.9
CCCCCC(=O)N/N=C/c1cccs1	22461*	-0.2	0.9	9.6	-2.4
